Source: the supplement of paper PMC6555819

Experiments:
Experiment in all cases: PBM binding z-score (relative to random genomic background probes); higher = stronger binding; sequences stand for … in GC…GCGATTGACAGCGTAGAATGAAGG
[1] = tested on: RARb homodimer (NR concentration 270 nM)
Procedure, shortened: (§1)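 Scanned fluorescence from custom Agilent 4×180K protein-binding microarrays was regression-normalized. Binding z-scores use random background probes as reference. Ligand-free nuclear receptor dimers were incubated on the arrays for 1 h and detected with antibodies against each partner (one per run).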

[2] = tested on: RARg:RXRa (NR concentration 270 nM, RXRa partner concentration 90 nM)
Procedure, shortened: as §1

[3] = tested on: RARg homodimer (NR concentration 270 nM)
Procedure, shortened: as §1

[4] = tested on: RXRa DBDmut IVT, anti-RXR (DBD mutation: RXRa K156A/R161A, NR concentration 90 nM)
Procedure, shortened: as §1

[5] = tested on: RXRa homodimer (NR concentration 180 nM)
Procedure, shortened: as §1

[6] = tested on: THRa:RXRa (NR concentration 90 nM, RXRa partner concentration 90 nM)
Procedure, shortened: as §1

[7] = tested on: THRa homodimer (NR concentration 90 nM)
Procedure, shortened: as §1

[8] = tested on: VDR homodimer (NR concentration 270 nM)
Procedure, shortened: as §1

| Sequence | PBM binding z-score [1] | PBM binding z-score [2] | PBM binding z-score [3] | PBM binding z-score [4] | PBM binding z-score [5] | PBM binding z-score [6] | PBM binding z-score [7] | PBM binding z-score [8] |
| --- | --- | --- | --- | --- | --- | --- | --- | --- |
| CCTTACGGGTCACTTCAGGTTATAGCATCGGAGT | 2.86 | 4.35 | 4.1 | 1.67 | 4.38 | 5.04 | 1.29 | 1.71 |
| CGAACGAGGGCAGGAGTTGATAGCAAATGCCGAT | 0.754 | 0.906 | 1.13 | 0.67 | 0.365 | 0.403 | -0.595 | 0.281 |
| CAAACTAGGTCACGAAGGGTCAAAGTCGAATGAC | 5.36 | 7.01 | 7.66 | 2.33 | 7.15 | 4.95 | 2 | 3.79 |
| ACTCGGAGGACAAAGGTCAGAGCTACGCCAGTGA | 4.27 | 5.92 | 5.23 | 1.08 | 5.45 | 3.35 | 0.581 | 1.03 |
| TTACCTAGGTGAAAGGTCGTTGATGCACGCCTTG | 2.24 | 3.56 | 1.38 | 0.705 | 4.66 | 3.15 | 0.624 | 1.19 |
| TCGAGTAGGTTACCAATGGGGCACTCAGCTTTCT | 0.601 | 1.21 | 0.434 | 0.0606 | 0.428 | 0.0127 | -0.648 | -0.704 |
| AATACAGGGTCACTAGGCCTGAGTAGGTACGAAT | 3.04 | 4.82 | 4.35 | 2.53 | 5.28 | 3.13 | 0.975 | 1.81 |
| AATACAGGTTCACTAGGCCAGAGTAGGTACGAAT | 1.25 | 1.84 | 1.4 | 4.16 | 2.15 | 1.12 | 0.232 | 4.64 |
| CCTTACGGGTCACGGACAGGTTATAGCATTTGGA | 3.42 | 6.84 | 5.39 | 1.99 | 6.76 | 3.59 | 0.532 | 1.16 |
| CCTTACGGGTCACTGACAGGTTGTAGCATTTGGA | 3.13 | 5.06 | 4.23 | 2.01 | 4.67 | 2.65 | 0.174 | 0.754 |
| TAGTCTAGGTCAGATCGGGCCAGTATACGCTATA | 2.21 | 2.72 | 3.51 | -0.14 | 1.39 | 4.26 | 0.664 | -0.0113 |
| CAGCCTAGGTCAGGGCCAGTATGGGAGGAACGTT | 2.38 | 3.22 | 3.76 | -0.69 | 1.38 | 1.95 | 0.312 | -0.378 |
| CCGAGTAGGTTGTGGGGCATTCAGGCAACGGTGA | 0.739 | -0.398 | -0.497 | -0.201 | -0.326 | 0.119 | 0.578 | 0.435 |
| CCAGACAGGGGAAAGGTAACTCAGTCTGGTACGC | 0.183 | 0.177 | -0.0948 | -0.138 | 0.529 | 0.146 | 0.0595 | -0.41 |
| AGAACGAGGGCACGCTGAGTTGATAGCTGAGTAG | 1.13 | 2.07 | 2.06 | 2.15 | 1.37 | 1.92 | -0.0647 | 1.7 |
| TCTATTAGTTGAAGGGCAGCCGACGAGTCCGTTT | 0.841 | 0.303 | 0.318 | 1.74 | 0.258 | 0.00646 | 0.0713 | 1.27 |
| TCTAGCAGGCCAGAGGATCACTCAAGAGGTACGG | -0.66 | -0.277 | -0.18 | -0.0121 | 0.0922 | -0.78 | -0.974 | -0.819 |
| ATCGAAAGGTCGAGGTGAATATAGAGAAAGGGAA | 2.88 | 4.52 | 4.51 | 0.922 | 4.65 | 2.95 | 0.862 | 0.0536 |
| CCAGACAGGAGAAAGGTAACTCAGTCTGGTACGC | 0.0408 | 0.115 | -0.016 | -0.0562 | 0.502 | -0.00788 | -0.183 | -0.102 |
